A selection: hits, their analogues and other compounds. The true share with any hit is near 0.92%.
TDP1 block = inhibitors of human tyrosyl-DNA phosphodiesterase TDP1; 350,000 compounds, 0.28% hits; recombinant TDP1, AlphaScreen DNA substrate cleavage; Q9NUW8; Potency, µM (titrated, usually from 130 µM), for inactives: at the highest dose activity change, negative = inhibition, hits mostly inhibitors; note: nearly all actives have a fitted effect of over 40% in size
Target sequence (Q9NUW8 whole entry, looked up): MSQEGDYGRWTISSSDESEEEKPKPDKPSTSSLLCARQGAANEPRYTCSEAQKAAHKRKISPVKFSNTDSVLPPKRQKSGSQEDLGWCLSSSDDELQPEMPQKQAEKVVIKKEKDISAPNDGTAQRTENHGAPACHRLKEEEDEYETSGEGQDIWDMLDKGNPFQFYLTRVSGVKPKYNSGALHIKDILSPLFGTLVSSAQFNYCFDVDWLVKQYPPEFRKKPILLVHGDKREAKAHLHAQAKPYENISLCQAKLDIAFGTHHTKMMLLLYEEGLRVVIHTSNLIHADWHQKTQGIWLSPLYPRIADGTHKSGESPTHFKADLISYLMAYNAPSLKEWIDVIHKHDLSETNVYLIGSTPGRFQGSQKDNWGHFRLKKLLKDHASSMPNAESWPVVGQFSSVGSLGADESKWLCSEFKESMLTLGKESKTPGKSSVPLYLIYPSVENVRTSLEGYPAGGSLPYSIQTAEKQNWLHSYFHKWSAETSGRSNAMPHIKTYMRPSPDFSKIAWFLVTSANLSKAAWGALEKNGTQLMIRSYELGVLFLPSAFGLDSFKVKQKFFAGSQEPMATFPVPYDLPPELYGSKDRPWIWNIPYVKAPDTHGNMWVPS
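Steps: enzyme plus compound, 15 min RT; add biotin/phosphotyrosine-FITC oligonucleotide (15 nM final), react 5 min; add donor/acceptor beads (10 ug/ml final), 10 min; read AlphaScreen. Tdp1 at 1 nM final.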
APEX1 inh = blocks human APE1 abasic DNA cleavage | P27695 | Potency, µM (doses to about 65.8 µM), for the others: at the highest dose activity change, negative = inhibition, actives largely listed as inhibitors | 350,000 compounds, 0.35% hits | recombinant APE1, TAMRA/BHQ-2 abasic DNA cleavage fluorescence | AID 2517;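 note: plate controls were vehicle for no effect and reference inhibitor for full effect; nearly all actives have a fitted effect of over 55% in size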
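Activity was derived from the fluorescence gain between first and third kinetic reads (60 s intervals, ex 525/em 598 nm) after 50 nM THF-abasic TAMRA/BHQ-2 duplex was added to 0.75 nM APE1 preincubated 15 min with compound.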
FEN1 inhibitor = inhibitors of human flap endonuclease 1; Potency, µM (highest dose often 114 µM), for inactives: at the highest dose activity change, negative = inhibition, actives largely listed as inhibitors; 390,000 compounds, 0.35% hits; Recombinant FEN1 flap cleavage, fluorescence, 15 min; P39748; AID 588795; note: nearly all actives have a fitted effect of over 65% in size
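Quantitative HTS format: each compound was titrated, incubated with 10 nM nuclease for 15 min at room temperature, then challenged with flap substrate at 50 nM final. Signal change over 15 min gave concentration–effect curves.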
RECQ1 helicase = inhibitors of human RECQ1 DNA helicase; RECQ1 DNA unwinding, red fluorescence kinetic read; AID 2549; Potency, µM (top dose mostly 57.3 µM), for the others: at the highest dose activity, negative = inhibition, hits mostly inhibitors; 240,000 compounds, 0.54% hits; P46063;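 note: plate controls were vehicle for no effect and no enzyme for full effect; nearly all actives have a fitted effect of over 30% in size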
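50 nM RECQ1T1 preincubated 15 min with compound in Tris pH 8.0 buffer with MgCl2, DTT, Tween-20 and 2.5 ug/ml poly(dI-dC); started with 200 nM TAMRA/BHQ-2 forked duplex and 2 mM ATP. Unwinding read as fluorescence (525/598 nm), two reads 2 h apart.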
BLM inh = Bloom syndrome helicase (human) inhibition; P54132; recombinant BLM DNA unwinding, fluorescence dequenching; Potency, µM (titrated, usually from 56.1 µM), for the others: at the highest dose activity change, negative = inhibition, usual class: inhibitors; 350,000 compounds, 0.2% hits; AID 2528;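 note: plate controls were vehicle for no effect and no enzyme for full effect; nearly all actives have a fitted effect of over 35% in size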
The depositor's hits bear a star; i = inactive; ? = inconclusive; . = no result shown; ! = a repeat was not active; [ ] = another dose, or the depositor's remark. Calls come from the whole dose curve; as a rule, active = well fitted curve in the direction sought with a large enough effect; inconclusive = small, poorly fitted or top-dose-only effect, or another doubt; inactive = no such curve, though single readings can be large; an effect the other way counts as inactive or inconclusive. Unless noted, % is set by controls: 0 for no effect and ±100 for the full control effect; potency is the fitted concentration of half-maximal effect.

SMILES	TDP1 block	APEX1 inh	FEN1 inhibitor	RECQ1 helicase	BLM inh
Nc1ccc(S(=O)(=O)Nc2nccs2)cc1N=Nc1ccccc1[N+](=O)[O-]	.	.	50µM*	.	.
CCCCC(=O)Nc1sc2c(c1-c1nc3ccccc3s1)CCN(C(C)=O)C2	5%	-5%	.	7%	-24%
COc1ccc(C2C(=O)N(C3CCCCCC3)CC(=O)N2Cc2ccccc2)cc1 (configuration not stated)	3%	.	20%	.	-9%
Cc1cc(C)c2c(c1)C1C=CCC1C(C(=O)O)N2 (configuration not stated)	-8%	.	22µM*	.	.
COc1cc2nc(N(C)C)nc(N)c2cc1OC	-5%	?	?	15%	114%
Cc1ccc[n+](-c2nc([O-])sc2C=O)c1	28µM*	-11%	-13%	i	-8%
CC(=O)OCC1OC(c2ccc3c(c2)OCO3)C=CC1OC(C)=O (configuration not stated)	7%[21 µM]	17%[12.4 µM]	.	i[11.5 µM]	-1%[12.4 µM]
CCCCCCC[n+]1ccc(/C=C/c2c[nH]c3ccccc23)cc1	.	.	-11%	.	.
CC(=O)N[C@@H](CC(=O)O)C(=O)N[C@@H](CCC(=O)O)C(=O)O	16µM*!	3.5µM*!	.	?	-1%
Cc1ccc(CNC(=O)CNC(=O)c2ccco2)cc1	.	3%	-1%	.	-4%
CCn1c(C)nc2cc(C(=O)N/N=C/c3ccc(O)c(O)c3O)ccc21	-3%	-9%	?	10%	6.3µM*
COC(=O)COc1ccc2oc(=O)cc(-c3cc4cccc(OC)c4o3)c2c1	45µM*	-45%	10%	.	-27%
CN(CC(=O)Nc1ccc(N2CCOCC2)cc1)C(=O)CSc1ccc(Br)cc1	89µM*	-2%	-1%	.	-7%
C#Cc1ccc([C@@H]2C=C(C(=O)OCC=C)O[C@H](OCC)[C@H]2CCCO)cc1	5%	0%	5%	-15%	4%
O=c1cnc2ccccc2n1Cc1ccccc1C(F)(F)F	50µM*	-40%	-11%	.	-2%
Cc1nc(N=Nc2cc(S(=O)(=O)O)ccc2S(=O)(=O)O)c(COP(=O)(O)O)c(C=O)c1O	5µM*	16µM*	.	-30%	88%
COc1ccc(NS(=O)(=O)c2ccc(NN=Cc3ccc(C(=O)O)cc3)c([N+](=O)[O-])c2)cc1	45µM*	?	.	.	.
Cc1ccc(N2C(=O)/C(=C\c3ccco3)SC2=S)cc1	-4%	-4%	-1%	-6%	-25%
CNc1cccc2c1C(=O)c1ccccc1C2=O	7%	-7%	-16%	-17%	-15%
Cc1cccc(/C(N)=N/OC(=O)CCCc2ccccc2)c1	56µM*	21%	-13%	.	-3%
COc1cc(/C=C(\CCC(=O)O)c2nc3ccccc3s2)ccc1OCC(=O)Nc1c(Cl)cccc1Cl	28µM*	?	?	.	.
Cn1nc(-c2ccc(OCC(=O)Nc3ccccc3)cc2)c2ccccc2c1=O	6%	1%	5%	-17%	0%
CC(=O)NCCNc1ncnc2ccc(-c3ccc4c(c3)OCO4)cc12	.	8%	.	i	3%
Nc1ncnc2oc(-c3ccoc3)c(-c3ccco3)c12	?	.	18µM*	.	.
N#Cc1c(NC(=O)/C=C/c2ccco2)sc2c1CCCC2	-4%	?	4%	-19%	-7%
NCCCCCCN	5%	0%	.	-2%	.
Cc1ccccc1CSc1nc2cccnc2n1Cc1ccc(C(=O)NCCc2cccs2)cc1	7%	.	7%	.	-5%
O=C(O)/C(=C\c1ccc(Cl)cc1)c1ccc(S(=O)(=O)N2CCCC2)s1	.	-7%	3%	.	.
Cc1ccc(CNc2ccc(N3CCN(C)CC3)cc2)cc1	.	19%	.	.	.
O=[N+]([O-])c1cccc2c(S(=O)(=O)N3CCCCC3)cccc12	5%	45%	-21%	.	-10%

Compound activity from PubChem BioAssay.
